High-throughput results (PubChem BioAssay)
HT1080NT lethal: qHTS for induction of synthetic lethality in tumor cells producing 2HG: qHTS for the HT-1080-NT fibrosarcoma cell line. AID 686970, 2013. hit rate 1.6% among 360,000. Potency, µM (top dose mostly 46.1 µM), for the others: at the highest dose activity, negative = less viability, actives largely listed as cytotoxic. HT-1080-NT fibrosarcoma viability, CellTiter-Glo ATP luminescence, 48 h;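 also: NT is the 2HG producing partner of a matched IDH1 knockdown line; potency is read from the fitted curve at half-maximal effect; 0% = DMSO-treated cells and -100% = media-only wells without cells; nearly all actives have a fitted effect of over 55% in size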
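Luminescent CellTiter-Glo readout after 48 hours of compound exposure at 37 degrees C defined viability of HT-1080-NT cells. Activity was normalized to DMSO wells and cell-free media wells; concentration-response curves were fitted and assigned curve classes.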
KB-V1 MDR tox: qHTS assay for MDR1-selective chemotherapeutics: Primary screen using the drug-selected MDR subline cells KB-V1; KB-V1 MDR cells viability, CellTiter-Glo, 72 h; Potency, µM (titrated, usually from 46.1 µM), most hits filed as cytotoxic; hit rate 3.4% among 400,000; AID 1347076, 2019; also: potency is read from the fitted curve at half-maximal effect; nearly all actives have a fitted effect of over 60% in size
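Luminescent ATP read-out (CellTiter-Glo, 10 min) measures survival of drug-selected KB-V1 MDR cells after 72 h, 37 degrees C compound exposure. Medium: phenol-red-free DMEM, 10% FBS. Values from fitted concentration-response curves.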
KB-3-1 tox: qHTS assay for MDR1-selective chemotherapeutics: Primary screen using the parental adenocarcinoma cell KB-3-1; KB-3-1 viability, CellTiter-Glo ATP luminescence, 72 h; Potency, µM (highest dose often 46.1 µM), actives largely listed as cytotoxic; hit rate 1.4% among 400,000; AID 1347075, 2019; also: potency is read from the fitted curve at half-maximal effect; nearly all actives have a fitted effect of over 60% in size
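Viability of parental KB-3-1 cells, measured by CellTiter-Glo luminescence, followed a 72 h incubation at 37 °C with pinned compounds in phenol-red-free DMEM containing 10% FBS.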
HT1080 IDH1KD tx: qHTS for induction of synthetic lethality in tumor cells producing 2HG: qHTS for the HT-1080-IDH1KD cell line; HT-1080 IDH1 knockdown viability, ATP luminescence, 48 h; Potency, µM (highest dose often 46.1 µM), for inactives: top-dose activity, negative = toxicity, most hits filed as cytotoxic; hit rate 2% among 360,000;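 also: potency is read from the fitted curve at half-maximal effect; 0% = DMSO wells and -100% = cell-free medium wells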
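After a 2 h attachment period, IDH1KD HT-1080 cells took pin-transferred compound for 48 h at 37 °C; ATP-based luminescence after 10 min room-temperature reagent incubation reported viability.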
IL1B secr inh: qHTS for Inhibitors of Inflammasome Signaling: IL-1-beta AlphaLISA Primary Screen. THP-1 LPS/ATP IL-1B secretion, AlphaLISA, 16 h; stronger effect = lower value. activity change, % at 57.5 µM. hit rate 4.7% among 360,000; in the data active = activity change below about -50%; inconclusive = mostly about -30% to -49%
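Secreted IL-1B measured by AlphaLISA bead assay after 16 h compound exposure of THP-1 cells; compounds (final up to 57.5 uM) added 1 h before LPS (250 ng/mL) and ATP (1.25 mM) stimulation; lower signal means less secretion.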
An asterisk follows results filed as active; i = inactive; ? = inconclusive; . = not tested or not shown; ! = a repeat was not active; [ ] = remark or other dose. Most compounds without a hit are left out; they make up all but 8.8% or so of the library. Unless noted, calls follow the shape of the dose curve; as a rule, active = well fitted curve in the direction sought with a large enough effect; inconclusive = small, poorly fitted or top-dose-only effect, or another doubt; inactive = no such curve, though single readings can be large; an effect the other way counts as inactive or inconclusive. Unless noted, % is scaled to controls: 0 for no effect and ±100 for the full control effect.

SMILES	HT1080NT lethal	KB-V1 MDR tox	KB-3-1 tox	HT1080 IDH1KD tx	IL1B secr inh
O=c1c2ccccc2c2ccccc2c(=O)n1Cc1ccc2c(c1)OCO2	-3.3%	i	i	-3.9%	0.0
CCN(CC(=O)NCc1cccs1)CC(=O)Nc1cccc(S(N)(=O)=O)c1	-0.1%	i	i	-2.1%	-1.1
O=S(=O)(c1ccccc1)N(c1ccccc1)S(=O)(=O)c1ccccc1	-2.0%	9.2µM*	?	5.0%	-4.9
CC(C)(C)n1nnnc1C(c1cccc(C(F)(F)F)c1)N1CCOCC1 (stereo not drawn)	-0.4%	i	i	0.0%	9.3
Cc1sc(NC(=O)CSc2ncn(-c3ccccc3)n2)nc1-c1ccccc1	8.8%	23.1µM*	?	-5.2%	0.0
O=C(NCCC1=CCCCC1)c1coc(=O)c(Br)c1	7.31µM*	?	?	18.4µM*	0.0
COC(=O)[C@@H](NC(=O)N1CCN(c2cccc(C(F)(F)F)c2)CC1)C(C)C	7.9%	?	i	-1.4%	-6.5
CCOC(=O)N1CCN(C(=O)CSCc2nc(-c3ccccc3C)oc2C)CC1	5.2%	18.4µM*	i	-1.2%	3.6
Brc1ccc(-c2nnc3sc(CN4CCc5ccccc5C4)cn23)cc1	2.0%	i	i	3.8%	2.6
CCN(CC)CCNC(=O)c1ccc(NC(=O)c2c(C)nn(-c3ccc(F)cc3)c2Cl)cc1	?	i	?	?	?
O=C(Nc1ccc(F)c(F)c1)c1cc(S(=O)(=O)N2CCN(c3ccccn3)CC2)ccc1F	-13.7%	10.3µM*	i	-6.8%	-13.1
CCCCCCCCCCCCCCCC[n+]1ccc(C)cc1	.	?	1.64µM*	.	.
c1ccc(-c2noc(CSc3nnnn3C3CCCCC3)n2)cc1	-0.5%	18.4µM*	i	0.4%	-18.3
CC(NC(=S)NC1CCCCC1)c1ccc(C(C)(C)C)cc1 (stereo not drawn)	-27.1%	11.6µM*	?	23.1µM*	-20.0
O=C(NCCNCc1ccc(F)cc1)c1ccco1	7.5%	i	i	6.4%	-13.4
Cc1nn2c3c(cnc2c1-c1ccc(F)cc1)C(=O)CC(c1ccccc1)C3 (stereo not drawn)	.	i	i	.	.
O=C(Nc1cccc(S(=O)(=O)Nc2ccc(SC(F)F)cc2)c1)C1CCC1	14.6µM*	i	i	-16.2%	-0.9
CNc1ccc(C2(O)C(=O)c3ccccc3C2=O)cc1	0.1%	i	i	10.0%	17.3
CCOc1ccc(CCNC(=O)Cn2c(=O)c3cccn3c3cccnc32)cc1	-0.9%	?	i	6.8%	-65.6*
COc1ccc(CN2C(=O)C(CC(=O)NC3CCCC3)CC(C(=O)N(C)C)=C2C)cc1 (stereo not drawn)	1.8%	i	i	3.0%	-13.2
O=C(NCCN1CCOCC1)c1c(O)nc2ccccn2c1=O	7.1%	i	i	8.4%	9.8
CCC(=O)Nc1nc2ccc(NC(=O)c3cc(OC)c(OC)c(OC)c3)cc2s1	-25.8%	i	i	-16.3%	-52.5*
Cc1cccc(OCC(=O)Nc2cc(S(=O)(=O)N3CCCCC3)ccc2N2CCN(C)CC2)c1	-1.2%	i	i	-0.8%	-13.4
COc1cc2c(cc1OC(C)=O)CCCCC2=O	1.3%	i	i	0.5%	0.0
OCC1(CCOc2ccccc2)CCN(Cc2nc3ccc(F)cc3[nH]2)CC1	-17.5%	?	i	?	1.6
SMILES	HT1080NT lethal	KB-V1 MDR tox	KB-3-1 tox	HT1080 IDH1KD tx	IL1B secr inh
Cc1cccc(NC(=O)Cn2c(SCC(=O)NCc3ccccc3)nc3ccccc32)c1C	.	i	i	.	.
COc1ccc(N(CC(=O)Nc2ccccc2OC)S(=O)(=O)c2ccc(NC(C)=O)cc2)cc1	?	?	20.6µM*	?	25.8
Cc1ccccc1-c1nc(-c2ccccn2)no1	23.1µM*	?	?	20.6µM*	-0.8
Cc1cc(C(O)c2ncc(-c3ccc(Oc4ccccc4)cc3)[nH]2)ccc1F (stereo not drawn)	18.4µM*	?	?	10.3µM*	-52.6*
Cc1ccc(OCC(O)Cn2c(=N)n(Cc3ccccc3)c3ccccc32)cc1 (stereo not drawn)	-24.6%	16.4µM*	i	18.4µM*	-89.7*
CC(C)(C)c1ccc(C(=O)NC2(C(F)(F)F)C(=O)Nc3c2c(=O)[nH]c(=O)n3-c2ccccc2)cc1 (stereo not drawn)	.	i	i	.	.
O=[N+]([O-])c1cccnc1N1CCC(c2cc(-c3ccc(Cl)cc3)n[nH]2)CC1	-0.6%	?	?	-18.0%	-84.7*
COc1ccc(NC(=O)Nc2cccc3c2O[C@H](CN(C)S(C)(=O)=O)[C@@H](C)CN([C@H](C)CO)C3=O)cc1	9.5%	i	i	6.5%	-3.1
Cc1ccc(C(=O)c2oc3ccccc3c2NC(=O)c2cc(-c3cc(C)ccc3O)n[nH]2)cc1	28.7%	?	?	9.0%	57.8
CN(C)c1ccc(/C=C/c2c3c(nc4ccccc24)CCCC3)cc1	.	i	i	.	.
COc1ccc(C2C=C(C34CC5CC(CC(C5)C3)C4)NC(=S)N2)cc1OC (stereo not drawn)	-0.1%	18.4µM*	i	-2.1%	-21.5
CCCC1(c2ccccc2)NC(=O)N(CC(=O)c2[nH]c(C)c(C(=O)OCC)c2C)C1=O (stereo not drawn)	?	23.1µM*	?	1.2%[9.24 µM]	-16.7
COc1ccccc1NC(=O)Nc1cccc(C)n1	23.2%	?	20.6µM*	16.1%	-9.3
CCc1ccccc1-n1c(N)c(C(=O)OC)c2nc3ccccc3nc21	.	i	i	.	.
CCN1CCN(CC(=O)Nc2nc3ccccc3s2)CC1	-0.8%	i	i	10.3%	10.0
O=C(Nc1ccc2nc3n(c(=O)c2c1)CCCCC3)c1cc([N+](=O)[O-])ccc1F	?	i	?	?	-93.4*
O=c1[nH]c(C2CCN(S(=O)(=O)c3ccc(C(F)(F)F)cc3)CC2)nc2c1nnn2Cc1ccccc1	-4.9%	?	i	0.4%	-70.8*
COc1ccc(C(=O)C2CCCN(S(=O)(=O)c3ccccc3F)C2)c(C)c1 (stereo not drawn)	-5.4%	i	?	-19.8%	10.5
COc1ccc([C@H]2CC(=O)C[C@@H](CCn3cc(-c4ccccn4)nn3)O2)cc1	-0.1%	i	i	11.8%	21.7
